Key:
[1] = molecular target: T1, Inhibitor of nuclear factor kappa-B kinase subunit epsilon (Homo sapiens) (UniProt Q14164); details: at 1 µM;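 note: reported values are averaged percent inhibition figures against human IKKε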
T1 sequence (whole entry): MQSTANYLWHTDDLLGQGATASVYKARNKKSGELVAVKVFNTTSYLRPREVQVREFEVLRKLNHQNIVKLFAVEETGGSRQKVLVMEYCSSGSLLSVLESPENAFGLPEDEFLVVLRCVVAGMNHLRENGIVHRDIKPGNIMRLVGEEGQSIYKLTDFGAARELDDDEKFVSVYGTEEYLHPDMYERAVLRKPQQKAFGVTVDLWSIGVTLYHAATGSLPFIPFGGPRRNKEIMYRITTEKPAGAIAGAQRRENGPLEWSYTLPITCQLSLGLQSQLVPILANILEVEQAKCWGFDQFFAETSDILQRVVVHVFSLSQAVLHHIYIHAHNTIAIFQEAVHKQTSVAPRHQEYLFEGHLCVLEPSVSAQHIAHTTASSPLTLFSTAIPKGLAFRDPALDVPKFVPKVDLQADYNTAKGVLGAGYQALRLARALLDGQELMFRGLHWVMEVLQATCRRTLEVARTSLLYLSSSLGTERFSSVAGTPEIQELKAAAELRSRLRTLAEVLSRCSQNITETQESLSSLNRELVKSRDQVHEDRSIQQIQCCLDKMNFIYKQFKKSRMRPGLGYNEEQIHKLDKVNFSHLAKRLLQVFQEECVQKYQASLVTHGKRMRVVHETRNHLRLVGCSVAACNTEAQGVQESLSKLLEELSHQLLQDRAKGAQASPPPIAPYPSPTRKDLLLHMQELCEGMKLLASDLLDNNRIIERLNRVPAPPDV

[2] = molecular target: T2, Serine/threonine-protein kinase Nek1 (Homo sapiens) (UniProt Q96PY6); details: at 0.1 µM
T2 sequence (whole entry): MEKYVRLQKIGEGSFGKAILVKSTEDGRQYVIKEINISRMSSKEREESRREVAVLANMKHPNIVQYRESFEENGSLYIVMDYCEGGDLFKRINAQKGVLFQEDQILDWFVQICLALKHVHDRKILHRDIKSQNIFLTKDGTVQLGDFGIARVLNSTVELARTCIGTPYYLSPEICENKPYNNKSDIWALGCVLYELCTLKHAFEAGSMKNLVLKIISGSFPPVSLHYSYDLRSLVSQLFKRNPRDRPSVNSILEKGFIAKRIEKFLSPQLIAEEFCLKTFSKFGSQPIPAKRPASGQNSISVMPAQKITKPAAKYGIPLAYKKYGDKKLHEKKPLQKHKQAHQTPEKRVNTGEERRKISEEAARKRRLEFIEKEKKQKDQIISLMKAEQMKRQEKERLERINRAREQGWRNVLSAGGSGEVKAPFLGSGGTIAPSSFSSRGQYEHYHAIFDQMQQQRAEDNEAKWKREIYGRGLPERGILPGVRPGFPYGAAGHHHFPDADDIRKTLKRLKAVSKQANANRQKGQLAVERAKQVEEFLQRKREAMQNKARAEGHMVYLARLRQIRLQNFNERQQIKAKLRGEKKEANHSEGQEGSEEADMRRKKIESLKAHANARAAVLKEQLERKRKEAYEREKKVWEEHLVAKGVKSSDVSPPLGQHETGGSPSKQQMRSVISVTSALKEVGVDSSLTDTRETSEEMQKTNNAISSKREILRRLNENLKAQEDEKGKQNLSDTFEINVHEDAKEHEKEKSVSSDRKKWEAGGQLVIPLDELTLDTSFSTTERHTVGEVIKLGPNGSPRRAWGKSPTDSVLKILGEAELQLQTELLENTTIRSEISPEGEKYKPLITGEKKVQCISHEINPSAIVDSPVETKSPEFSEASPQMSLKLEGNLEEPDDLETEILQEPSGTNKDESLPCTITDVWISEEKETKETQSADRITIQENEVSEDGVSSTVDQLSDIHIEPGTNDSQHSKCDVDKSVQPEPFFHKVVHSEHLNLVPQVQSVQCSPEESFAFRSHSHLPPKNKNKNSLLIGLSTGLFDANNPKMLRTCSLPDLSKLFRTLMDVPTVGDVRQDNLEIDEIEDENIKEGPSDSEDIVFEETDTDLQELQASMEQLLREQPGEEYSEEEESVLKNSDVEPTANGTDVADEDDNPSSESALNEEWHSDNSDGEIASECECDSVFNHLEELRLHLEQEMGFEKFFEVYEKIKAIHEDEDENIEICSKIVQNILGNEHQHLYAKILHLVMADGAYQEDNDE

[3] = molecular target: T2, Serine/threonine-protein kinase Nek1 (Homo sapiens); details: at 1 µM
[4] = molecular target: T3, Serine/threonine-protein kinase Nek2 (Homo sapiens) (UniProt P51955); details: at 0.1 µM
T3 sequence (whole entry): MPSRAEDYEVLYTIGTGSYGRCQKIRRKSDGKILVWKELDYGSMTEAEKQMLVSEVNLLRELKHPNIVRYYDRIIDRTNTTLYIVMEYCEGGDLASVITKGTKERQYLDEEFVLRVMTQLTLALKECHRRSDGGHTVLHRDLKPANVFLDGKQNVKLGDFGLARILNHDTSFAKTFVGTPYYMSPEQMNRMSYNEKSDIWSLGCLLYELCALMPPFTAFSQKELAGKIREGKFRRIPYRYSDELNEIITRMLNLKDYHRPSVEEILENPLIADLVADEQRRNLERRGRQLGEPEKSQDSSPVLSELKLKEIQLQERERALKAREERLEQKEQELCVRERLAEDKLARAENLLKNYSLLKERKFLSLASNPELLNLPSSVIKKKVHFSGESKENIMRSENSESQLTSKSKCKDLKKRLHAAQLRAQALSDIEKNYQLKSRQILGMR

[5] = molecular target: T3, Serine/threonine-protein kinase Nek2 (Homo sapiens); details: at 1 µM
[6] = molecular target: Serine/threonine-protein kinase Nek6 (Homo sapiens) (UniProt Q9HC98); details: at 0.1 µM
[7] = molecular target: Serine/threonine-protein kinase Nek6 (Homo sapiens) (UniProt Q9HC98); details: at 1 µM
[8] = molecular target: Serine/threonine-protein kinase Nek7 (Homo sapiens) (UniProt Q8TDX7); details: at 0.1 µM
[9] = molecular target: Serine/threonine-protein kinase Nek7 (Homo sapiens) (UniProt Q8TDX7); details: at 1 µM
[10] = molecular target: T4, Serine/threonine-protein kinase Nek9 (Homo sapiens) (UniProt Q8TD19); details: at 0.1 µM
T4 sequence (whole entry): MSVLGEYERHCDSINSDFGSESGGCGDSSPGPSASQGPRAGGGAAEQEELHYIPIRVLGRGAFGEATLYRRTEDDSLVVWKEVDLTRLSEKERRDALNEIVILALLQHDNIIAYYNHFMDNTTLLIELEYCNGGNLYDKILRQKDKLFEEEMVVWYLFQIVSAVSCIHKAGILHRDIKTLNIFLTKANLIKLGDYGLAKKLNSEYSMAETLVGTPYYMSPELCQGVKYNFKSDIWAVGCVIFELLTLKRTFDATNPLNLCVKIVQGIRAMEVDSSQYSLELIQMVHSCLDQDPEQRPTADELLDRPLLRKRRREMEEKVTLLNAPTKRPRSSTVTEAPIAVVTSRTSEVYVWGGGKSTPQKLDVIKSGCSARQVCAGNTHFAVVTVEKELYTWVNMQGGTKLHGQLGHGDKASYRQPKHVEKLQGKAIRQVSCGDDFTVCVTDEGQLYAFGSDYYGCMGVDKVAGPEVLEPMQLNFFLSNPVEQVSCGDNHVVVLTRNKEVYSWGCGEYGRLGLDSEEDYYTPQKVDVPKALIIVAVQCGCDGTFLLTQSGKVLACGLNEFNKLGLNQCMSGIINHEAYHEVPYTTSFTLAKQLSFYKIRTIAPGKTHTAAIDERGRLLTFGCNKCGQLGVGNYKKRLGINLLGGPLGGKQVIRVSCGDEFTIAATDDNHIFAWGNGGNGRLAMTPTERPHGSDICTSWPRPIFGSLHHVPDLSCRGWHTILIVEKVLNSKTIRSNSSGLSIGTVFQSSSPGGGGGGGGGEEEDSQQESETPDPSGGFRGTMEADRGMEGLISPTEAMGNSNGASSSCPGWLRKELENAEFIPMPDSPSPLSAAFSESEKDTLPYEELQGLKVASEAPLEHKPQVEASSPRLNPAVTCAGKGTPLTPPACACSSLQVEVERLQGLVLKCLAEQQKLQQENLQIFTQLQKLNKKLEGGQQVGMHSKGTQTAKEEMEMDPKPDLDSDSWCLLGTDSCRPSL

[11] = molecular target: T4, Serine/threonine-protein kinase Nek9 (Homo sapiens); details: at 1 µM
[12] = molecular target: Serine/threonine-protein kinase PLK1 (Homo sapiens) (UniProt P53350); details: at 0.1 µM
[13] = molecular target: Serine/threonine-protein kinase PLK1 (Homo sapiens) (UniProt P53350); details: at 1 µM
[14] = molecular target: T5, Dual specificity protein kinase TTK (Homo sapiens) (UniProt P33981); details: at 0.1 µM
T5 sequence (whole entry): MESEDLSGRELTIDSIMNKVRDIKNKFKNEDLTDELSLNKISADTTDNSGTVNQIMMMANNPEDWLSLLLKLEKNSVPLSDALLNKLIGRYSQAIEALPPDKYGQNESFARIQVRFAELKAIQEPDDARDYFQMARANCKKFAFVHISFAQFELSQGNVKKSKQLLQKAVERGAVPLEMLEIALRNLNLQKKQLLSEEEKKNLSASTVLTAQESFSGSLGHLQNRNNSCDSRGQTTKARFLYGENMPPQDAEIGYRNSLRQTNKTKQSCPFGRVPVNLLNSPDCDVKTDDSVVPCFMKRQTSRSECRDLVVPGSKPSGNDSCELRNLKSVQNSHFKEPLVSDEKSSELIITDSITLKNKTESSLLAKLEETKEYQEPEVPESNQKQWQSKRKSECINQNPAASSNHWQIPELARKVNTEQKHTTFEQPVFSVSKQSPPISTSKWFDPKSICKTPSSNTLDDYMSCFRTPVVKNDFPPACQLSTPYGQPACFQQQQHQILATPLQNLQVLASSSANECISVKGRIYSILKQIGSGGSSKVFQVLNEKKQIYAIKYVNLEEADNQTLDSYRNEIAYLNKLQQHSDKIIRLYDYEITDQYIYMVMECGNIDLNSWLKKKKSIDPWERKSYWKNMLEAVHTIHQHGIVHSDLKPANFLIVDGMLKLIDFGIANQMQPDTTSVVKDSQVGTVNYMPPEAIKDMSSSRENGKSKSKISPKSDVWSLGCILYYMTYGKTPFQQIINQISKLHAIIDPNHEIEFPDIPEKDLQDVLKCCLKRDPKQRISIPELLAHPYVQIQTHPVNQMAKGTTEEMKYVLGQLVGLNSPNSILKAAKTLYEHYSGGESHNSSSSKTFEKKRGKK

[15] = system: T6, Receptor-type tyrosine-protein kinase FLT3 (Homo sapiens), P36888 [D835Y]; details: at 1 µM
T6 sequence (whole entry): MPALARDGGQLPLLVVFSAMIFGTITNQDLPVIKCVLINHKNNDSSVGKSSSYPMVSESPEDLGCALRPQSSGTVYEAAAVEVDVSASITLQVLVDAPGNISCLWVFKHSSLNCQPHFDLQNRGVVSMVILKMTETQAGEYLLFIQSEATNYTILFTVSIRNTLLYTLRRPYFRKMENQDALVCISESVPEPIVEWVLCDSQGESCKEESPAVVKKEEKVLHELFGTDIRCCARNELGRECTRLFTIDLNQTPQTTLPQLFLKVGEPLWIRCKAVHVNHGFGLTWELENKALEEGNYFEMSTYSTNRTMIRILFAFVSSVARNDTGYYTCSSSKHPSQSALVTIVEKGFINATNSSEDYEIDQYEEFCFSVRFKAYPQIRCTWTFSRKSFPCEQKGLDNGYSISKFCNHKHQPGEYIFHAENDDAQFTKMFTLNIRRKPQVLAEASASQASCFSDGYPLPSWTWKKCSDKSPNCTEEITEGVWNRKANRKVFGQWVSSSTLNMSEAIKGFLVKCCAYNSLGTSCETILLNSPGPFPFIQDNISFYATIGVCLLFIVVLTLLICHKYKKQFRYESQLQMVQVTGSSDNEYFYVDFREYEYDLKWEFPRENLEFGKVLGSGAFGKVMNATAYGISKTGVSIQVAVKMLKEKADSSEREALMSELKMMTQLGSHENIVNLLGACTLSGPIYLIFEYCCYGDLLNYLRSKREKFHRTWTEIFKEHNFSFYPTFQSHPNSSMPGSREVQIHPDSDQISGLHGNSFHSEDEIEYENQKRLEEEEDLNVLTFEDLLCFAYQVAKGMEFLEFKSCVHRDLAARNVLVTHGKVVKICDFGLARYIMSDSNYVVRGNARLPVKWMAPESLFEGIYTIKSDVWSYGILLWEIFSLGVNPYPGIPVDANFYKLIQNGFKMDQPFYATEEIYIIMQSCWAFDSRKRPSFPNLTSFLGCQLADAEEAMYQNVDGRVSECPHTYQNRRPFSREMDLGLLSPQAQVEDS

[16] = molecular target: Vascular endothelial growth factor receptor 3 (Homo sapiens) (UniProt P35916); details: at 0.1 µM
[17] = molecular target: Vascular endothelial growth factor receptor 3 (Homo sapiens) (UniProt P35916); details: at 1 µM
[18] = molecular target: Macrophage colony-stimulating factor 1 receptor (Homo sapiens) (UniProt P07333); details: at 0.1 µM
[19] = molecular target: Macrophage colony-stimulating factor 1 receptor (Homo sapiens) (UniProt P07333); details: at 1 µM
[20] = molecular target: Tyrosine-protein kinase Fyn (Homo sapiens) (UniProt P06241); details: at 0.1 µM
Sequence of Tyrosine-protein kinase Fyn (Homo sapiens) (P06241 2-537 limits assumed): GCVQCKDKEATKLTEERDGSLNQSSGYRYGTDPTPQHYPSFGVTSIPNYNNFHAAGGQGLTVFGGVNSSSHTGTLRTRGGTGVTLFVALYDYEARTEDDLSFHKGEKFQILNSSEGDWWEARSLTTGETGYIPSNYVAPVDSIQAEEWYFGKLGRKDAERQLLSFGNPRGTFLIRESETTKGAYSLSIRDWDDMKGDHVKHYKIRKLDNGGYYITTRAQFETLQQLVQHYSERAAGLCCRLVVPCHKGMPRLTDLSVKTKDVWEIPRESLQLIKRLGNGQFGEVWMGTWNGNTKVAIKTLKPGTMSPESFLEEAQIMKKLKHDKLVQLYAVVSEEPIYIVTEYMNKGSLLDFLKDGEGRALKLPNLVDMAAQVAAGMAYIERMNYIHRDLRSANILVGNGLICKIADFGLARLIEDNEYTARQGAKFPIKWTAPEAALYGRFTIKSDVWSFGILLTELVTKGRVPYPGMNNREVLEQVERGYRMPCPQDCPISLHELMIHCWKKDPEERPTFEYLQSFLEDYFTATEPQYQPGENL

Sequence of Serine/threonine-protein kinase Nek6 (Homo sapiens) (Q9HC98 whole entry): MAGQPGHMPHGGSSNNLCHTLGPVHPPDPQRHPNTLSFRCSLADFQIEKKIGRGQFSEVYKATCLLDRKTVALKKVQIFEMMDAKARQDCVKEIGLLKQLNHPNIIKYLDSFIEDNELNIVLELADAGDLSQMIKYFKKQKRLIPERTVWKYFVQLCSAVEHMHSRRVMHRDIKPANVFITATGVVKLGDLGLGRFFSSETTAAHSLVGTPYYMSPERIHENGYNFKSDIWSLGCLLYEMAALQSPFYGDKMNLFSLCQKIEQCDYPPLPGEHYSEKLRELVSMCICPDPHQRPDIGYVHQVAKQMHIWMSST
Sequence of Serine/threonine-protein kinase Nek7 (Homo sapiens) (Q8TDX7 whole entry, looked up): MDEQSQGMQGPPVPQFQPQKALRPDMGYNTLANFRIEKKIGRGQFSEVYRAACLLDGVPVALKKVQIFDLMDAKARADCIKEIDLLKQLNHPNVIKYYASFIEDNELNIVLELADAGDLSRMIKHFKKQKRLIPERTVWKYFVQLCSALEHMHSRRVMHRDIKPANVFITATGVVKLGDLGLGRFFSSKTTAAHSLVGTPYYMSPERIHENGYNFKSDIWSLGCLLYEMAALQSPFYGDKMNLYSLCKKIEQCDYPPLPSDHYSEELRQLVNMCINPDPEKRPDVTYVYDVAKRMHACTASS
Sequence of Vascular endothelial growth factor receptor 3 (Homo sapiens) (P35916 whole entry): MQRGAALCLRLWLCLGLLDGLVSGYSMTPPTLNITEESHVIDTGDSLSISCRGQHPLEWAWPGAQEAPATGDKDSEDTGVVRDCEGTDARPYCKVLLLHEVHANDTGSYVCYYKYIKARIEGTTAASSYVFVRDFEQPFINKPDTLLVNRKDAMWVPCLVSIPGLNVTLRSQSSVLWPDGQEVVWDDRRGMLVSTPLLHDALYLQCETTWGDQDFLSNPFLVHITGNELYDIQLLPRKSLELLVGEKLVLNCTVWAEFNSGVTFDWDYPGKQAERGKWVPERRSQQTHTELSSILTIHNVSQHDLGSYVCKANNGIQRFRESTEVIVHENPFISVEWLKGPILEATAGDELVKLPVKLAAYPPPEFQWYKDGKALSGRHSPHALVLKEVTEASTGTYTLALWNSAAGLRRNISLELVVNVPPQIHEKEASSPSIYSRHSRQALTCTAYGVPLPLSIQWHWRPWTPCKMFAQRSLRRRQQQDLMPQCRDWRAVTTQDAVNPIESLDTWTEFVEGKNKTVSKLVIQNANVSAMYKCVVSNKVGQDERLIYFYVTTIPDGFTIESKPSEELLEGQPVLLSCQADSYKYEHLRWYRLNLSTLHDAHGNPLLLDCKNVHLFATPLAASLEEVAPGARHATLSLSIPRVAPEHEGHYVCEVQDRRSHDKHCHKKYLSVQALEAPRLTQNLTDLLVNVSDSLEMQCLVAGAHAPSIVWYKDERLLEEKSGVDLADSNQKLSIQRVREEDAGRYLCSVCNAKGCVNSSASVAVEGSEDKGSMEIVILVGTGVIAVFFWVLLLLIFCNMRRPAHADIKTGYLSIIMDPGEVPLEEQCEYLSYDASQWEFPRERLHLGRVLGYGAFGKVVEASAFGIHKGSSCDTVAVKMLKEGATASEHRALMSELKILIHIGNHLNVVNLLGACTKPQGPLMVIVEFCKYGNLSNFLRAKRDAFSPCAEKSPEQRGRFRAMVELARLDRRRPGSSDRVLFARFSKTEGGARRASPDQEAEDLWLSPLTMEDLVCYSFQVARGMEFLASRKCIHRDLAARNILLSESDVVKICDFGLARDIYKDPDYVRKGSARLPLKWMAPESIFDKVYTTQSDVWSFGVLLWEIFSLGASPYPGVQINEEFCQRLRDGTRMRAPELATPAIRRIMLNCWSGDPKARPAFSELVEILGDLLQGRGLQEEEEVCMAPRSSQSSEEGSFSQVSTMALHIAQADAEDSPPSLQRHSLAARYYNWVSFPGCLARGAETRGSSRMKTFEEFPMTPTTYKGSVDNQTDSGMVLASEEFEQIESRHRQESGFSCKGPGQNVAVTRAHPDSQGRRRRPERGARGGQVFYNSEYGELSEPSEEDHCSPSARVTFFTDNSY
Sequence of Serine/threonine-protein kinase PLK1 (Homo sapiens) (P53350 whole entry): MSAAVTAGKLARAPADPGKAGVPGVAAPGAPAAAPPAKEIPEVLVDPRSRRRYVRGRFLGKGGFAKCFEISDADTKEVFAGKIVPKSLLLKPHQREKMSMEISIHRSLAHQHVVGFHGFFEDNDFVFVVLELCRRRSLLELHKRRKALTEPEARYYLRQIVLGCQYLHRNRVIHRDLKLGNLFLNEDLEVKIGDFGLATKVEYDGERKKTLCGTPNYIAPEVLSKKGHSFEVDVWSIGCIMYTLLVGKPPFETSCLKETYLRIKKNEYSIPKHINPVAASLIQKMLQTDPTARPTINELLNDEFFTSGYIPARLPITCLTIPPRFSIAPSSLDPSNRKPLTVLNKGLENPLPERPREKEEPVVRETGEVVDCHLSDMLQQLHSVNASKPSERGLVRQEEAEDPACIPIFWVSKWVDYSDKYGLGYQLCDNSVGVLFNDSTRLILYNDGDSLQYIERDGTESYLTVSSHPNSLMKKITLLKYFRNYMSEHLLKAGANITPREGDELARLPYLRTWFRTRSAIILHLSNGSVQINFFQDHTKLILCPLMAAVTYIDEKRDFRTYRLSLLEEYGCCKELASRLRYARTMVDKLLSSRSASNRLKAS
Sequence of Macrophage colony-stimulating factor 1 receptor (Homo sapiens) (P07333 whole entry): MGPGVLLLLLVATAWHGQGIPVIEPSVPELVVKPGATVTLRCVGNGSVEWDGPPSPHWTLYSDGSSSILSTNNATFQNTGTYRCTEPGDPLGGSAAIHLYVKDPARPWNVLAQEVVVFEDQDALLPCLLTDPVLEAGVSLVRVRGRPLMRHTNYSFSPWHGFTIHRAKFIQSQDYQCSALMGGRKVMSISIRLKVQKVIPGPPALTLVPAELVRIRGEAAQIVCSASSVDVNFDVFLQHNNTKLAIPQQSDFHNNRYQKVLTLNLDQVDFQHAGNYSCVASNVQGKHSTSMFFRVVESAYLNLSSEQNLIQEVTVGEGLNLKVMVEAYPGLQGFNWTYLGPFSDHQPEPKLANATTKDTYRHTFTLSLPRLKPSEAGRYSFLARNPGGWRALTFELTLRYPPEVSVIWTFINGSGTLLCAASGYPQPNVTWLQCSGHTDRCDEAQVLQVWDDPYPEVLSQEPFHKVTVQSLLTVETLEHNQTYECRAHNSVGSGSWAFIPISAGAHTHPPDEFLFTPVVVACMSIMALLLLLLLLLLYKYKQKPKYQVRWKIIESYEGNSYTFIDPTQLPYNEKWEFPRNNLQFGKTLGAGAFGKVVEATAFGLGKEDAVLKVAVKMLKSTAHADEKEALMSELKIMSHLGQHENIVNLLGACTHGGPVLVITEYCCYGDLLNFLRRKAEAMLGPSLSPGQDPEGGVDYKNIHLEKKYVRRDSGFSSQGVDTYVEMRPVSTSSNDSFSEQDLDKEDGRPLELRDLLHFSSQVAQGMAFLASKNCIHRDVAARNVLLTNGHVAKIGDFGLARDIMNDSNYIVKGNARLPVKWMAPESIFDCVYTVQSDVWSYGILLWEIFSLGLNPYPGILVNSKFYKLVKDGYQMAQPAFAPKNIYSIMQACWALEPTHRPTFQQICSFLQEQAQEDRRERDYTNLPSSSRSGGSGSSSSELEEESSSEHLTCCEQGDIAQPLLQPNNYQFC

NC(=O)Cc1ccccc1Oc1nccc(-c2c(-c3ccc(F)cc3)ncn2C2CCNCC2)n1
inhibition [1]: 0.67%
inhibition [2]: 1.64%
inhibition [3]: 4.11%
inhibition [4]: 2.13%
inhibition [5]: 4.35%
inhibition [6]: 0.28%
inhibition [7]: 1.26%
inhibition [8]: 3.21%
inhibition [9]: 2.73%
inhibition [10]: 10.9%
inhibition [11]: 1.22%
inhibition [12]: 3.44%
inhibition [13]: 2.54%
inhibition [14]: 5.28%
inhibition [15]: 1.28%
inhibition [16]: 1.36%
inhibition [17]: -0.28%
inhibition [18]: 0.18%
inhibition [19]: 1.47%
inhibition [20]: 2.4%

Cc1ccc(NC(=O)c2ccoc2)cc1-c1ccc(C(=O)NCC2CC2)cc1
inhibition [1]: 2.47%
inhibition [2]: 1.2%
inhibition [3]: 0.36%
inhibition [4]: 3.49%
inhibition [5]: 3.48%
inhibition [6]: 2.49%
inhibition [7]: 0.14%
inhibition [8]: 0.66%
inhibition [9]: 1.16%
inhibition [10]: 5.95%
inhibition [11]: 4.64%
inhibition [12]: 2.06%
inhibition [13]: -0.9%
inhibition [14]: 4.04%
inhibition [15]: 5.74%
inhibition [16]: 0.17%
inhibition [17]: 6.22%
inhibition [18]: -2.68%
inhibition [19]: 2.71%
inhibition [20]: 0.65%

From ChEMBL document CHEMBL1961873, “Compounds: GSK PKIS; Assays: Nanosyn kinase panel” (2012)
